Several values for one entry are separate records, joined by “and”; a condition that tells them apart may be missing. Equal values may be shown once. Activity calls are given as the source filed them.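 How the source made its calls, unless noted: active means thallium flux through the channel raised or lowered by more than 3 SD from vehicle-only wells, actives on both sides; inactive means the rest.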
How the values were obtained:
[1] = liver-stage malaria parasite growth inhibition, primary screen, cell-based, HepG2, luciferase luminescence, HepG2 viability (AID 624349; in the data active means parasite load remaining mostly below about 12%, no sharp cut-off; inactive means mostly above about 10%;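 further: 100% = mean of DMSO negative control wells on the same plate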); details: P. berghei liver stage in HepG2, luciferase luminescence, concentration not given here; parasite load remaining: stronger effect = lower value; viability: measured here: HepG2 viability without parasites
[2] = Cy5 fluorescence interference with SSB-bound oligo, artefact control for HCV NS3 helicase inhibitor project, biochemical, NIH Clinical Collection, E. coli SSB (AID 743268; call rule not given here)
[3] = test system: Hepatitis C virus NS3 helicase; test: HCV NS3 helicase inhibitors, primary screen, biochemical, fluorescence polarization, NIH Clinical Collection (AID 743270; call rule not given here); details: NS3 helicase binding to Cy5-dT15 DNA, stronger effect = higher value, concentration not given here
[4] = target: Single-stranded DNA-binding protein (Escherichia coli (strain K12)) (UniProt P0AGE0); test: E. coli SSB displacement from DNA, counter-screen for HCV NS3 helicase inhibitor project, biochemical, fluorescence polarization, NIH Clinical Collection (AID 743271; in the data active means inhibition above about 28%); details: stronger effect = higher value, concentration not given here
[5] = fluorescence interference in NS3h assay format, artefact control for HCV NS3 helicase inhibitor project, biochemical, NIH Clinical Collection (AID 743272; call rule not given here;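 further: HCV NS3 helicase with a Cy5 labelled single stranded DNA probe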); details: fluorescence interference counterscreen, stronger effect = lower value
[6] = sensitizers of A549 cells to miR-34 induction, primary screen, imaging, A549 dox-inducible miR-34, nuclei and caspase counts (AID 1347080;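 active means compounds whose cell count with miR-34 switched on is under 0.7 times the count with it off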); details: A549 miR-34 inducible, Hoechst nuclei count, 48 h
[7] = viability rescue of complex I mutant cybrids, primary screen, cell-based, galactose medium, ATP luminescence (AID 1645843;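 active means z-score of at least 1.8 in each of two replicates, scored against plate mean and spread of sample wells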;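 further: positive z means more ATP and so rescue of galactose-driven cybrid death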); details: complex I mutant cybrid cells, 72 h, stronger effect = higher value
[8] = test system: F380Y; test: modulators of BK channel variants, profiling panel, selectivity assay, cell-based, U2OS BacMam, thallium flux, beta subunits (AID 1259406); details: at 30 µM;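 further: initial slope of Thallos dye fluorescence rise after thallium is added; log ratio against the mean of 0.3% DMSO vehicle wells on the same plate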
[9] = test system: F380Y/beta1; test: as above; details: at 30 µM
[10] = test system: F380Y/beta2Delta; test: as above; details: at 30 µM
[11] = test system: F380Y/beta4; test: as above; details: at 30 µM
[12] = target: Calcium-activated potassium channel subunit alpha-1 (Homo sapiens) + Leucine-rich repeat-containing protein 26 (Homo sapiens) (UniProt Q12791+Q2I0M4); test: as above; details: F380Y/Slo1WT/gamma1, at 30 µM
[13] = test system: R275C; test: as above; details: at 30 µM
[14] = test system: R275C/beta1; test: as above; details: at 30 µM
[15] = test system: R275C/beta2Delta; test: as above; details: at 30 µM
[16] = test system: R275C/beta4; test: as above; details: at 30 µM
[17] = test system: R275C/Slo1WT/beta2; test: as above; details: at 30 µM
[18] = modulation of C. elegans fzo-1 (AID 1259413; call rule not given here;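 further: fzo-1 mutant C. elegans worms in liquid wells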); details: C. elegans fzo-1 modulator screen, mean read-out; stronger effect = higher value
[19] = test system: Neuropilin-2 / VEGF-C interaction (human); test: inhibitors of NRP2–VEGF-C binding, biochemical, microplate binding format, z-score (AID 743281; call rule not given here); details: microplate NRP2/VEGF-C binding assay; stronger effect = lower value
[20] = stronger effect = lower value, cell number ratio, induced over uninduced
[21] = measured here: relative caspase fold change +Dox/-Dox
[22] = measured here: total cells with miR-34 induction, stronger effect = lower value
[23] = measured here: total cells without miR-34 induction

Calcium-activated potassium channel subunit alpha-1 (Homo sapiens) + Leucine-rich repeat-containing protein 26 (Homo sapiens), sequence (Q2I0M4 whole entry, looked up, one chain of several): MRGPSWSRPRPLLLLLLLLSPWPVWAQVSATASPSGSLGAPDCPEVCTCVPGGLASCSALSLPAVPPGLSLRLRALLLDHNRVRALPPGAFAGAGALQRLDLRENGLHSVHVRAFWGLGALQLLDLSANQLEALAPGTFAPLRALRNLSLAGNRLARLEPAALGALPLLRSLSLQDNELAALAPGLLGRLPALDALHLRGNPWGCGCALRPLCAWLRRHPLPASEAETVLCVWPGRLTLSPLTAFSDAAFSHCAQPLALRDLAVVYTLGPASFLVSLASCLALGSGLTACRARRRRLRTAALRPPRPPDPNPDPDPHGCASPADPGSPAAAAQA

O=C1CN(N=Cc2ccc([N+](=O)[O-])o2)C(=O)N1
10400: cell count [6, 23]
9510: cell count [6, 22]
54.9%: viability [1]
active: log fold change Tl+ flux [17] -0.117
inactive: parasite load remaining [1] 0.39% | fluorescence ratio [2] 1 | inhibition [3] -3.18% | inhibition [4] -0.48% | fluorescence ratio [5] 1 | fold change [6, 20] 0.912 | z-score [7] -1.36 | log fold change Tl+ flux [8] -0.0264 | log fold change Tl+ flux [9] -0.025 | log fold change Tl+ flux [10] -0.0429 | log fold change Tl+ flux [11] -0.00406 | log fold change Tl+ flux [12] 0.0181 | log fold change Tl+ flux [13] 0.0135 | log fold change Tl+ flux [14] -0.0666 | log fold change Tl+ flux [15] 0.0336 | log fold change Tl+ flux [16] -0.0417
2: fold change [6, 21]

CO/N=C(/C(=O)NC1C(=O)N2C(C(=O)O)=C(COC(C)=O)CSC12)c1csc(N)n1 (stereo not drawn)
inactive: mean signal [18] 238

C[C@@H]1C[C@H]2[C@@H]3CCC4=CC(=O)C=CC4(C)[C@@]3(F)[C@@H](O)CC2(C)[C@@]1(O)C(=O)CO (stereo partly drawn)
inactive: mean signal [18] 285

C=CC[C@@H]1C=C(C)C[C@H](C)C[C@H](OC)[C@H]2O[C@@](O)(C(=O)C(=O)N3CCCC[C@H]3C(=O)O[C@H](/C(C)=C/[C@@H]3CC[C@@H](O)[C@H](OC)C3)[C@H](C)[C@@H](O)CC1=O)[C@H](C)C[C@@H]2OC
inactive: parasite load remaining [1] 77.5% | fluorescence ratio [2] 0.94 | inhibition [3] -1.19% | inhibition [4] 2.21% | fluorescence ratio [5] 0.92 | log fold change Tl+ flux [9] -0.0137 | log fold change Tl+ flux [12] 0.0458 | log fold change Tl+ flux [13] -0.067 | log fold change Tl+ flux [17] 0.00553
72.5%: viability [1]
active: log fold change Tl+ flux [8] -0.344 | log fold change Tl+ flux [10] -0.629 | log fold change Tl+ flux [11] 0.109 | log fold change Tl+ flux [14] 0.274 | log fold change Tl+ flux [15] 0.123 | log fold change Tl+ flux [16] 0.467

C[C@]12C=CC(=O)C=C1CC[C@@H]1[C@@H]2[C@@H](O)C[C@@]2(C)[C@H]1CC[C@]2(O)C(=O)COC(=O)CCC(=O)O
72.6%: viability [1]
inactive: parasite load remaining [1] 128% | fluorescence ratio [2] 1 | inhibition [3] 7.52% | inhibition [4] 4.52% | fluorescence ratio [5] 0.99 | log fold change Tl+ flux [8] -0.0223 | log fold change Tl+ flux [9] 0.0033 | log fold change Tl+ flux [10] 0.00204 | log fold change Tl+ flux [11] -0.00342 | log fold change Tl+ flux [12] -0.00445 | log fold change Tl+ flux [13] -0.00218 | log fold change Tl+ flux [14] -0.0173 | log fold change Tl+ flux [15] -0.00108 | log fold change Tl+ flux [16] -0.0167 | log fold change Tl+ flux [17] -0.0235

CC(=O)OCC(=O)C12OC(C)(C)O[C@@H]1C[C@H]1[C@@H]3C[C@H](F)C4=CC(=O)C=CC4(C)[C@@]3(F)[C@@H](O)CC12C (stereo partly drawn)
inactive: mean signal [18] 228

CO[C@H]1C=CO[C@@]2(C)Oc3c(C)c(O)c4c(O)c(c(C=NN5CCN(C6CCCC6)CC5)c(O)c4c3C2=O)NC(=O)C(C)=CC=C[C@H](C)[C@H](O)[C@@H](C)[C@@H](O)[C@@H](C)[C@H](OC(C)=O)[C@@H]1C
inactive: parasite load remaining [1] 21.3% | log fold change Tl+ flux [9] -0.0391 | log fold change Tl+ flux [10] 0.0273 | log fold change Tl+ flux [12] 0.0556 | log fold change Tl+ flux [13] -0.0706 | log fold change Tl+ flux [15] 0.0465 | log fold change Tl+ flux [17] 0.00833
active: log fold change Tl+ flux [8] 0.118 | log fold change Tl+ flux [11] 0.177 | log fold change Tl+ flux [14] 0.0996 | log fold change Tl+ flux [16] 0.28
65.4%: viability [1]

CN(C)CC/C=C1/c2ccccc2COc2ccccc21
9460 and 10600: cell count [6, 23]
inactive: parasite load remaining [1] 72.1% and 22.2% and 49.1% | fluorescence ratio [2] 0.97 | inhibition [3] -1.98% | inhibition [4] -0.1% | fluorescence ratio [5] 0.93 | z-score [19] -0.308 | fold change [6, 20] 0.906 and 0.927 | z-score [7] -0.705 | log fold change Tl+ flux [12] 0.0355 | log fold change Tl+ flux [13] 0.0343 | log fold change Tl+ flux [14] 0.0624 | log fold change Tl+ flux [15] 0.0478
active: log fold change Tl+ flux [8] 0.124 | log fold change Tl+ flux [10] 0.0845
8570 and 9810: cell count [6, 22]
73% and 104% and 60.2%: viability [1]
1.31 and 1.98: fold change [6, 21]

CC1=C(C/C=C(\C)CCCC(C)CCCC(C)CCCC(C)C)C(=O)c2ccccc2C1=O (stereo not drawn)
inactive: mean signal [18] 243

CO[C@H]1/C=C/O[C@@]2(C)Oc3c(C)c(O)c4c(O)c(c(C=NN5CCN(C6CCCC6)CC5)c(O)c4c3C2=O)NC(=O)/C(C)=C\C=C\[C@H](C)[C@H](O)[C@@H](C)[C@@H](O)[C@@H](C)[C@H](OC(C)=O)[C@@H]1C
1.52: fold change [6, 21]
inactive: parasite load remaining [1] 21% | fluorescence ratio [2] 1.06 | inhibition [3] -0.45% | inhibition [4] -0.48% | fluorescence ratio [5] 0.94 | fold change [6, 20] 0.995 | z-score [7] -1.41 | log fold change Tl+ flux [8] 0.0494 | log fold change Tl+ flux [9] 0.0885 | log fold change Tl+ flux [12] 0.0279 | log fold change Tl+ flux [13] 0.0114 | log fold change Tl+ flux [15] 0.0213 | log fold change Tl+ flux [17] 0.0216
8050: cell count [6, 23]
8010: cell count [6, 22]
92%: viability [1]
active: log fold change Tl+ flux [10] 0.179 | log fold change Tl+ flux [11] 0.152 | log fold change Tl+ flux [14] 0.161 | log fold change Tl+ flux [16] 0.283

Reference: PubChem BioAssay
